# From PubChem BioAssay AID540333 (Southern Research Specialized Biocontainment Screening …, 2011)
# Screen size: about 10,000 compounds; about 320 (3.2%) were called active. Rule as the data show it: active = CPE inhibition mostly above about 9.1% (no sharp cut-off); inactive = mostly below about 7.2%. The list comes from a sample in which actives are over-represented; it also holds similar structures and randomly drawn compounds.
# Experiment: Dengue virus cytopathic effect inhibitors, cell-based, CPE readout, HTS (AID 540333)
# Conditions: Dengue virus CPE inhibition in host cells, at 20 µM; hits give high values
row,Compound,CPE inhibition
1,O=C(NCC1CCCO1)C(c1cccs1)N(Cc1ccccc1Cl)C(=O)c1ccc(-c2ccccc2)[nH]1 (stereo not drawn),16.9% (active)
2,O=S(=O)(/N=C(/Nc1ccccn1)c1ccc(Cl)cc1)c1ccc(Cl)cc1,0.025% (inactive)
3,C/C(=N\NC(=O)c1cccc(S(=O)(=O)Nc2ccccc2Cl)c1)c1ccco1,inactive
4,O=C(/C(=C\c1ccccc1)c1nc2ccccc2[nH]1)c1ccc(Cl)cc1,inactive
5,O=C(CSc1nnc(CNC(=O)C23CC4CC(CC(C4)C2)C3)n1-c1ccccc1)Nc1ccccc1,1.45% (inactive)
6,O=C(NNc1nc(-c2ccc(Cl)cc2)cs1)c1ccco1,inactive
7,COc1ccccc1CNC(=O)C(Cc1c[nH]c2ccccc12)NC(=O)OCc1ccccc1 (stereo not drawn),6.32% (inactive)
8,Cc1ccc(S(=O)(=O)NN=C2C3CC4CC(C3)CC2C4)cc1[N+](=O)[O-],0.27% (inactive)
9,O=C(Nc1ccc(Cl)cc1)c1cccc(N2C(=O)C3C4CCC(C4)C3C2=O)c1 (stereo not drawn),2.71% (inactive)
10,COc1ccc(C)cc1NC(=O)c1cc2c(s1)CCC2,inactive
11,C[C@@H](NC(=O)c1ncn(Cc2ccccc2)c1C(=O)N[C@H](C)c1ccccc1)c1ccccc1,13.8% (active)
12,CCN(CC)S(=O)(=O)c1cccc(NC(=O)CCSc2ccc(Cl)cc2)c1,11% (active)
13,FC(F)Oc1ccc(NC(=S)NCc2ccccc2)cc1,inactive
14,O=C1S/C(=C\c2ccccc2)C(=O)N1CC(O)Cn1c2ccccc2c2ccccc21 (stereo not drawn),inactive
15,CCCCC[C@H]1CN(CCCC)C(=O)[C@@H]1CC(=O)NCc1ccccc1,3.67% (inactive)
16,COc1ccccc1NC(=O)C1=C(C)NC2=C(C(=O)CC(c3ccc(OC)c(OC)c3)C2)C1c1coc2ccccc2c1=O (stereo not drawn),5.03% (inactive)
17,CC1CCCCN1CC(=O)Nc1ccccc1Sc1ccccc1 (stereo not drawn),18.4% (active)
18,CC(Sc1nnc(NC2CCCCC2)s1)C(=O)Nc1ccc2c(c1)C(=O)c1ccccc1C2=O (stereo not drawn),11.9% (active)
19,COc1ccc(OC)c(/C=C/C(=O)OCC(=O)Nc2cccc(Oc3ccccc3)c2)c1,0.45% (inactive)
20,CCCn1c(SC(C(=O)Nc2cccc(OC)c2)c2ccccc2)nc2ccccc2c1=O (stereo not drawn),0.175% (inactive)
21,CCCCCCCNC(=O)C1(CC2CC(c3cccc(Br)c3)=NO2)CCN(C(=O)C2(C)CC2)CC1 (stereo not drawn),2.1% (inactive)
22,CCOC(=O)c1c(C)[nH]c(C)c1C(=O)COC(=O)/C=C/c1ccc(OC(F)F)cc1,10.1% (active)
23,C=CCNC(=O)c1cc(Cl)ccc1[N+](=O)[O-],inactive
24,COC(=O)C1=NN(c2cccc(C)c2)C2C(=O)N(c3ccccc3OC)C(=O)C12 (stereo not drawn),0.91% (inactive)
25,O=C1c2ccccc2C(=O)N1CN(C(=O)COc1ccc(Cl)cc1Cl)c1cccc(F)c1,3.16% (inactive)

row,Compound,CPE inhibition
1,COCCCN(C(=S)Nc1c(C)cc(C)cc1C)C(C)c1ccncc1 (stereo not drawn),0.045% (inactive)
2,COc1cc(NC(=O)COC(=O)CC(C)(C)C)c(C)cc1[N+](=O)[O-],0.185% (inactive)
3,CCOc1ccc(CSC(=N)N)cc1,0.245% (inactive)
4,Cc1ccc(C)n1-c1ccc(NC(=O)c2ccccc2)cc1,inactive
5,O=C(CN1CCCCCCC1)N/N=C/c1ccccc1F,0.805% (inactive)
6,COCCCNCCCCOc1ccc(Br)cc1C,inactive
7,COc1cc(/C=C2/C(=O)NN(c3cccc(F)c3)C2=O)ccc1OC(=O)c1ccco1,3.78% (inactive)
8,CC(=O)c1cccc(NC(=O)C(OC(=O)c2cccs2)c2ccccc2)c1 (stereo not drawn),0.01% (inactive)
9,C/C(=N\NC(=S)NCCc1ccccc1)c1ccc(Cl)cc1,1.61% (inactive)
10,O=C(N/N=C/c1cc([N+](=O)[O-])ccc1O)NC12CC3CC(CC(C3)C1)C2,0.635% (inactive)
11,O=C1C(Cc2ccc(Br)cc2)SC(=Nc2ccccc2)N1c1ccccc1 (stereo not drawn),12.3% (active)
12,Cc1ccc(S(=O)(=O)NNC(=S)NC(=O)c2ccc([N+](=O)[O-])cc2)cc1,inactive
13,N#C/C(=C\c1cccn1-c1ccccc1)C(=O)NC1CCCCC1,2.54% (inactive)
14,COCCNC(=S)N/N=C(\C)c1ccccc1OC,0.125% (inactive)
15,CNC(=O)/C(C#N)=C/c1c(N(Cc2ccccc2)Cc2ccccc2)nc2c(C)cccn2c1=O,17% (active)
16,Cc1ccc2nc(-c3cccc(NS(C)(=O)=O)c3)cc(-c3ccccc3)c2c1,24.6% (active)
17,O=C(NCc1nnc(SCc2ccccc2)n1-c1ccc(F)cc1)C12CC3CC(CC(C3)C1)C2,15.9% (active)
18,Cc1cc(C)cc(NC(=O)C(NCC2CCCO2)c2ccccc2)c1 (stereo not drawn),inactive
19,CCOC(=O)N1CCC(N2Cc3cccc(C(=O)N4CC(C)CC(C)C4)c3C2=O)CC1 (stereo not drawn),inactive
20,Cc1ccc(OCCN(C)C)c([N+](=O)[O-])c1,0.995% (inactive)
21,Cc1ccc(NC(=O)CCNC(=O)c2ccccc2Cl)cc1S(=O)(=O)N(C)C,0.01% (inactive)
22,CC(C)c1nc(C#N)c(N2CCOCC2)o1,inactive
23,NS(=O)(=O)c1ccc(NC(=O)COC(=O)C2(c3ccc(F)cc3)CCCC2)cc1,0.475% (inactive)
24,Clc1ccc(-n2nnnc2CN2CCOCC2)cc1Cl,0.27% (inactive)
25,CCC1Nc2ncnc(N3CCN(c4ccccc4)CC3)c2N(Cc2ccc(Br)cc2)C1=O (stereo not drawn),11.1% (active)

row,Compound,CPE inhibition
1,CCOc1ccc(/C=C/C(=O)NCc2ccccc2)cc1,inactive
2,O=C(N/N=C/c1cc(Cl)cc([N+](=O)[O-])c1O)NC12CC3CC(CC(C3)C1)C2,15.6% (active)
3,COc1cccc(NC(=S)N2CCc3cc(OC)c(OC)cc3C2COc2ccc3c(C)cc(=O)oc3c2)c1 (stereo not drawn),0.46% (inactive)
4,C[C@H](NS(=O)(=O)c1ccc(Cl)cc1)C(=O)OCC(=O)NC(=O)Nc1ccc2c(c1)OCCO2,0.475% (inactive)
5,COc1cc(OC)cc(-c2c(C#Cc3ccsc3)c3cc(-c4cccc5[nH]ccc45)ccc3n2C)c1,6.79% (inactive)
6,CCOC(=O)c1c(NC(=O)COC(=O)c2ccccn2)sc2c1CCC2,inactive
7,CC(C(=O)Nc1sc2c(c1C(=O)NCC1CCCO1)CCC2)N1C(=O)c2ccccc2C1=O (stereo not drawn),inactive
8,Cc1cc(=O)[nH]c(N/N=C/c2ccc(Br)s2)n1,inactive
9,O=C(NC(=S)NC(c1ccccc1)c1ccncc1)c1ccccc1 (stereo not drawn),18.9% (active)
10,CC(C)(C)OC(=O)N[C@H](C(=O)OC(C)(C)C)c1ccc2ccccc2c1,0.425% (inactive)
11,CCOC(=O)c1c(NC(=O)CN2C(=O)NC3(CCCCC3)C2=O)sc(C)c1-c1ccc(C)cc1,9.96% (inactive)
12,COCCCN(C(=S)Nc1cc(Cl)cc(Cl)c1)C(C)c1ccncc1 (stereo not drawn),16.4% (active)
13,O=C(c1cnn(C(=O)c2ccccc2)c1)c1ccccc1O,2.51% (inactive)
14,COc1ccc(NCc2ccc([N+](=O)[O-])s2)cc1,16.8% (active)
15,COc1ccc2c(c1)[C@H]1[C@H](CO2)[C@H](c2ccccc2)[C@]2(C)C(=O)Nc3cc(OC)c(OC)cc3C(=O)N12,2% (inactive)
16,Cc1ccc(NCc2nc3ccccc3n2CCOc2ccccc2)cc1,14.9% (active)
17,CN(CC(=O)Nc1ccccc1Cl)C(=O)CSc1nc2ccccc2s1,inactive
18,CCCCC(=O)Nc1cccc(NC(=S)NC(=O)Cc2ccccc2)c1,0.515% (inactive)
19,CC(=O)NS(=O)(=O)c1ccc(NC(=O)C2c3ccccc3Oc3ccccc32)cc1,inactive
20,CN(C)c1ccc(N=Nc2ccccc2C(=O)OCC(=O)N2CCCCCC2)cc1,1.56% (inactive)
21,COC(C(=O)Nc1ccc(Cl)cc1C)c1ccccc1 (stereo not drawn),1.5% (inactive)
22,COC(=O)CN1C(=S)N(Cc2ccccc2)C(=O)C1CC(=O)Nc1ccc(OC)cc1 (stereo not drawn),inactive
23,COc1ccc(OCC(=O)N2c3ccccc3CCc3ccccc32)cc1,inactive
24,N/C(=N\OC(=O)Cc1ccccc1[N+](=O)[O-])c1ccncc1,0.175% (inactive)
25,CCCCCCSc1ccc([C@@H]2[C@@H]3C(=O)N(CC)C(=O)[C@@H]3[C@]3(C(=O)OC)CCCCN23)cc1,16.4% (active)

row,Compound,CPE inhibition
1,Cc1ccc(NC(=O)c2cccs2)cc1S(=O)(=O)Nc1cccc(Cl)c1,7.68% (inactive)
2,COc1cccc(C(C)NC(=O)c2c(F)cccc2Cl)c1 (stereo not drawn),0.965% (inactive)
3,COc1cc(OC)cc(N(C(=O)C2COc3ccccc3O2)C(C(=O)NC2CCCCC2)c2ccc(O)cc2)c1 (stereo not drawn),12.5% (active)
4,COc1ccc(C2CC(c3ccccc3OC(C)=O)=NN2C(=O)/C=C/c2ccccc2)cc1 (stereo not drawn),7.79% (active)
5,S=C1NCCOCCNC(=S)NCCOCCOCCOCCN1,inactive
6,Cc1cccn2c(=O)c(/C=C(\C#N)C(=O)NC3CCS(=O)(=O)C3)c(N3CCC(C(N)=O)CC3)nc12 (stereo not drawn),0.15% (inactive)
7,CCN(CC)S(=O)(=O)c1cc(NC(=O)COc2ccc(C#N)cc2OC)ccc1C,inactive
8,N#Cc1ccc(C(=O)Nc2cc(S(=O)(=O)Nc3ccc(Cl)cc3)ccc2N2CCCCC2)cc1,7.53% (active)
9,CC(C)C(=O)NC(=S)Nc1nnn(C)n1,inactive
10,S=C(NCCN1CCOCC1)Nc1ccccc1Cl,inactive
11,COc1ccc(-n2c(CNc3ccc(C)cc3)nnc2SCc2ccccc2)cc1,13.1% (active)
12,CCOC(=O)NC(NC(=S)Nc1ccccc1OC)C(Cl)(Cl)Cl (stereo not drawn),1.97% (inactive)
13,CC(C)NC(=O)/C(C#N)=C/c1cccc(NC(=O)c2ccccc2Cl)c1,3.16% (inactive)
14,COc1ccccc1NC(=S)N1CCN(C/C=C/c2ccccc2)CC1,0.46% (inactive)
15,Cc1ccc(CN2CCN(CC(=O)N/N=C/c3c[nH]c4ccccc34)CC2)cc1,0.79% (inactive)
16,Cc1ccc(S(=O)(=O)NCCC(c2ccccc2)c2ccco2)cc1 (stereo not drawn),inactive
17,COc1ccc(COc2cc(-c3cccc(OC)c3)nc3ccc(NC(=O)c4ccc(Cl)cc4)cc23)cc1,4.84% (inactive)
18,CC1(OC(=O)C2CCCC2)C(=O)C=C2C=C3CCCCN3C=C2C1=O (stereo not drawn),inactive
19,Cc1ccc(C)c2[nH]c(=O)c(C(c3nnnn3C(C)(C)C)N3CC=C(c4ccc(F)cc4)CC3)cc12 (stereo not drawn),26.9% (active)
20,O=[N+]([O-])c1cccc(/C=N/Nc2nc(NCc3ccccc3)nc(N3CCOCC3)n2)c1,1.39% (inactive)
21,CCOc1ccc(Br)cc1CNCCN1CCOCC1,inactive
22,COc1ccc(NC(=S)Nc2ccc(OCc3ccccc3)cc2)c(OC)c1,5.78% (inactive)
23,CN(c1cccc(NC(=O)CN(c2ccc(Cl)c(Cl)c2)S(=O)(=O)c2ccccc2)c1)S(C)(=O)=O,5.86% (inactive)
